Test results taken from PMC10726135, “HNF4α isoforms regulate the circadian balance between carbohydrate and lipid metabolism in the liver”.
Whole data set: some 18,000 sequences, median “log2 normalized intensity” near 0.36, cut for the highest 2% near 7.3. This excerpt belongs to a sample that is enriched for the highest values.

molecular target: T1, HNF4alpha8 (COS-7 nuclear extract) (Homo sapiens, UniProt P41235-5 1-452); experiment: protein-binding microarray; COS-7 nuclear extract on double-stranded Agilent 4x180k PBM; binding buffer, salt, pH and temperature not given in the material; high values mean tight binding; details: chain copies: 2; label: 3' end of strand 1 on the slide; dsDNA, one strand shown
T1 sequence: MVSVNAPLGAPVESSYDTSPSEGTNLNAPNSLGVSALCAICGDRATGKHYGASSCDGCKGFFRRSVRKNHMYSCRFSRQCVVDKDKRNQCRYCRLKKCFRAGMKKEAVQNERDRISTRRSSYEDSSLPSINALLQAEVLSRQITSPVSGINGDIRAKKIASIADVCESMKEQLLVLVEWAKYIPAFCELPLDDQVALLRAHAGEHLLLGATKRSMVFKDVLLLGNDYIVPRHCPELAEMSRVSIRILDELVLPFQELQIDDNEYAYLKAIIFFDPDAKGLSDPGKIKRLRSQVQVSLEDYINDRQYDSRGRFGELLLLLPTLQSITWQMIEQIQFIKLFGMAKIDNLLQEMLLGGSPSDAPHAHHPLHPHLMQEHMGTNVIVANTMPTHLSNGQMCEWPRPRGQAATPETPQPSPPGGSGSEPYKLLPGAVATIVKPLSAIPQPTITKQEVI
Outline: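 Double-stranded oligonucleotides of ~60 nt, representing ~44,000 test sequences in quadruplicate, made up a custom Agilent SurePrint G3 4x180k array. Nuclear extracts from COS-7 cells transiently transfected by CaPO4 with a human HNF4α isoform expression vector were applied, and bound HNF4α was imaged at 2-µm resolution on an Agilent G2565CA scanner. Binding signal refers to the background-corrected, normalized gProcessedSignal output of Agilent software.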

| Sequence | binding signal [log2 normalized intensity] |
| --- | --- |
| ATTAACTAACCTTTGAACCAGATGGCCCTCGCCTAGGGAGATTAGAGTATCGGTCGA | 4.3 |
| GGGCCCTGACCTCAAGTGACCTTTGACCTCGCCTAGGGAGATTAGAGTATCGGTCGA | 12 |
| TATGAGAGAGAGAGAGAGGTGGGCAAAGGTGCCTAGGGAGATTAGAGTATCGGTCGA | 1.33 |
| AAGGCATGGGACCTTTGCCCTTCTTGTTAAGCCTAGGGAGATTAGAGTATCGGTCGA | 5.47 |
| CCCATCCGCAGTGGGAGAGCAAGGGTCAAGGCCTAGGGAGATTAGAGTATCGGTCGA | 4.51 |
| TTTGTTGCCTCTTTTCTGCTTTTGGAATTTGCCTAGGGAGATTAGAGTATCGGTCGA | 3.37 |
| TTTATTAGGGGTCAGCAAAGAACTCCCCAGGCCTAGGGAGATTAGAGTATCGGTCGA | 2.41 |
| CCAGGCTGATTTAGCTATTTGACCTTCGGCGCCTAGGGAGATTAGAGTATCGGTCGA | 5.84 |
| CCTTTGACCTTCGGCTTCCCCAGAGAAAGAGCCTAGGGAGATTAGAGTATCGGTCGA | 3.38 |
| CAAAAGTTCAAACTTTATTTGATGATGAAGGCCTAGGGAGATTAGAGTATCGGTCGA | 0.503 |
| CTGATGAATAGAAAGAGGTCAATGTACTTAGCCTAGGGAGATTAGAGTATCGGTCGA | 2.94 |
| CTCCTGACCTTTGGACTTGATAGAGTTTAAGCCTAGGGAGATTAGAGTATCGGTCGA | 8.25 |
| CAGAAGTCATGTCTCATTGCCCCTTGAGCTGCCTAGGGAGATTAGAGTATCGGTCGA | 3.87 |
| TGAATGATCAAAGGTTGGTTTTTGGAGACAGCCTAGGGAGATTAGAGTATCGGTCGA | 3.36 |
| ATCAAAGGCTTCTAGAAGAGGTTAAAGACCGCCTAGGGAGATTAGAGTATCGGTCGA | 1.58 |
| ACTGATCTCTGGCTTGATCCCTGAACTTTGGCCTAGGGAGATTAGAGTATCGGTCGA | 4.37 |
| GCAAAGTTCAACCCTGAATGTGTGCTGGCCGCCTAGGGAGATTAGAGTATCGGTCGA | 1.12 |
| GATAAAGCAGGTTGTACCTTGACCCAAGAAGCCTAGGGAGATTAGAGTATCGGTCGA | 5.6 |
| AGAAGGAAAAGGCCTGACCTTTGCCCTCTGGCCTAGGGAGATTAGAGTATCGGTCGA | 10.4 |
| AATTTGAACCAAGATCTGTGAAAGAAAAGTGCCTAGGGAGATTAGAGTATCGGTCGA | -0.147 |
| GGACTTTGAACCTTGGGTCTGTAATCTCACGCCTAGGGAGATTAGAGTATCGGTCGA | 7.84 |
| TGATGACTTTTGACCCCAGGGGAAACTCCAGCCTAGGGAGATTAGAGTATCGGTCGA | 5.06 |
| ACCACTTTGAAATAGTGACCTCTGCTGGCCGCCTAGGGAGATTAGAGTATCGGTCGA | 3.43 |
| AAAAAAAAAAATTACTGACCCTTGCACTGTGCCTAGGGAGATTAGAGTATCGGTCGA | 5.45 |
| CATCTTTGAGCTGGATGACCTTTGTCCTGGGCCTAGGGAGATTAGAGTATCGGTCGA | 9.19 |
| TCCTATTCGGTGCTGACCTTTGTTCACATTGCCTAGGGAGATTAGAGTATCGGTCGA | 6.64 |
| AGCCTCTATGTCAGGCCATTTCACCTTTGCGCCTAGGGAGATTAGAGTATCGGTCGA | 4.57 |

| Sequence | binding signal [log2 normalized intensity] |
| --- | --- |
| CCCTCTGAGTGTTTGACCTTTCACCCAGAAGCCTAGGGAGATTAGAGTATCGGTCGA | 7.2 |
| TGTGGGTAATTAATCTGATCGCCCTCCCCCGCCTAGGGAGATTAGAGTATCGGTCGA | 5.29 |
| GGTTGTAAAATGAGGTCAGCATGGTGGGAGGCCTAGGGAGATTAGAGTATCGGTCGA | 1.04 |
| ACAGCACTGACCTTTGAGAGTCAACACTGAGCCTAGGGAGATTAGAGTATCGGTCGA | 3.53 |
| GTCAGTCTTTGTTCTAGTAAGGCCTTCAAAGCCTAGGGAGATTAGAGTATCGGTCGA | 0.595 |
| CCGCGGCGGGCCCTCGACCTTTGCCCTCCAGCCTAGGGAGATTAGAGTATCGGTCGA | 9.76 |
| TCTGCAAGGCAACTGACCTTTGGATCTGGGGCCTAGGGAGATTAGAGTATCGGTCGA | 8.01 |
| AGGCAGTCTGTTGACCTTTGGCCAAGGGCAGCCTAGGGAGATTAGAGTATCGGTCGA | 8.19 |
| GAATGCAACCACACCAACATGGACTTTGTCGCCTAGGGAGATTAGAGTATCGGTCGA | 6.59 |
| TAAGATACGAAGGGTTTAAAGGGCAGAAGAGCCTAGGGAGATTAGAGTATCGGTCGA | 2.39 |
| TGCATGGATTTCTCAGTTGAGGAATGGGTAGCCTAGGGAGATTAGAGTATCGGTCGA | 0.827 |
| ACTGCTTACCCTGCAGTGTGACCTTTGCCTGCCTAGGGAGATTAGAGTATCGGTCGA | 8.52 |
| TGACCTTTGCATTCTTACCCAAGCCCCAAAGCCTAGGGAGATTAGAGTATCGGTCGA | 4.12 |
| AAAGGTCACCAGTGAGCCAAGGTACCCTGGGCCTAGGGAGATTAGAGTATCGGTCGA | 1.29 |
| GGATGCCCTTTGACCTCTGCTTCCTGCTACGCCTAGGGAGATTAGAGTATCGGTCGA | 6.5 |
| AAGACTTTGGACTTTGGACCTGAGGCTTTTGCCTAGGGAGATTAGAGTATCGGTCGA | 10.3 |
| TTGCCCTTTGCCCAACCCTCTCCCACTCCCGCCTAGGGAGATTAGAGTATCGGTCGA | 4.93 |
| TCAGAGGAATGTCTGACCAACCTGTCCAAAGCCTAGGGAGATTAGAGTATCGGTCGA | -0.555 |
| GTTAAGTGAGTGGACTTTGGTCCTGGTCAGGCCTAGGGAGATTAGAGTATCGGTCGA | 7.53 |
| TCACAATGGGGCATGACTTGTTATCACCTGGCCTAGGGAGATTAGAGTATCGGTCGA | 0.285 |
| AACTATGCAGTGTCCATGGTGACCATGTGAGCCTAGGGAGATTAGAGTATCGGTCGA | 1.71 |
| GAGATGAGGCTCAGACCTGACCTTTGGATTGCCTAGGGAGATTAGAGTATCGGTCGA | 8.85 |
| TTTGACATCACCTAACTTGTGGCTGGGTGAGCCTAGGGAGATTAGAGTATCGGTCGA | 1.15 |
| CCCTGCCTGACCTGCCCTTTGTCCCTCCTGGCCTAGGGAGATTAGAGTATCGGTCGA | 5.06 |
| TCAAGCTCAATGCAACCAGTTGGTGGGTCAGCCTAGGGAGATTAGAGTATCGGTCGA | 1.44 |
| TCAGAGCTTGAAAAGTCTTTCTGCCAAAGTGCCTAGGGAGATTAGAGTATCGGTCGA | 0.513 |
| AAGCTATTCACTTTTTGGCCTTTGGCTGTTGCCTAGGGAGATTAGAGTATCGGTCGA | 3.01 |
